Several values for one entry are separate records, joined by “and”; a condition that tells them apart may be missing. Equal entries are not always repeated. Records with an inconclusive call do not appear. A call without a number means that no potency is given here. Activity calls are given as the source filed them. Unless noted, calls come from the whole dose curve.
Assays:
[1] = Cytotoxicity counterscreen for inhibitors of SARS-CoV-2 cell entry (AID 1645845); note: nearly all actives have a fitted effect of over 50% in size; note: potency is the fitted concentration of half-maximal effect
In short: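 Expi293F/hACE2 cells seeded overnight; cpd pin-transferred in DMSO, 1 h preincubation, + media, 48 h 37 C 5% CO2; ATPLite 1step luminescence; normalized to cells and no cells.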

[2] = Primary qHTS to identify inhibitors of SARS-CoV-2 cell entry (AID 1645846); note: nearly all actives have a fitted effect of over 45% in size; note: potency is the fitted concentration of half-maximal effect
In short: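 HEK293-ACE2 (Expi293F, stable hACE2), 1500 cells/well, o/n 37C; cpd 23 nL pin, 1 h; MLV-PP w/ SARS-CoV-2-S (Wuhan-Hu-1, Δ19 C-term); 48 h 37C; Bright-Glo luminescence; normalized vs S-PP and bald PP.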

[3] = Primary qHTS for inhibitors of nuclear receptor binding SET domain protein 2 (NSD2) in an isogenic RCH-ACV NSD2 p.E1099K mutant (9B) (AID 1645876; active = well fitted curve in the direction sought with a large enough effect; an effect the other way counts as inactive or inconclusive; note: nearly all actives have a fitted effect of over 70% in size)
[4] = Primary qHTS for inhibitors of nuclear receptor binding SET domain protein 2 (NSD2) in an RCH-ACV wild type WT cells (2C) (AID 1645877; active = well fitted curve in the direction sought with a large enough effect; an effect the other way counts as inactive or inconclusive; note: nearly all actives have a fitted effect of over 70% in size)
[5] = VSVG counterscreen qHTS to identify inhibitors of SARS-CoV-2 cell entry (AID 1645847); note: potency is the fitted concentration of half-maximal effect; nearly all actives have a fitted effect of over 65% in size
In short: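 Expi293F/hACE2 cells, overnight plating; cpd 1 h, 37C/5% CO2; + VSV-G PP (MLV pseudotyping), 48 h; supernatant removed, Bright-Glo luciferase read. Norm: VSV-G PP and bald PP wells.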

[6] = biological target: Papain (Carica papaya) (UniProt P00784); assay: Primary qHTS assay for inhibitors of the protease papain (AID 1645873; active = well fitted curve in the direction sought with a large enough effect; an effect the other way counts as inactive or inconclusive;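 note: papain turnover of Z-FR-AMC read as the AMC fluorescence gain over 10 min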)
[7] = activity change, negative = inhibition: at 57.1 µM (top of the series) unless noted
[8] = SARS-CoV-2 pseudovirus cell entry assay, luminescence, at 57.1 µM (top of the series)

Chain of Papain (Carica papaya) (P00784 whole entry, looked up): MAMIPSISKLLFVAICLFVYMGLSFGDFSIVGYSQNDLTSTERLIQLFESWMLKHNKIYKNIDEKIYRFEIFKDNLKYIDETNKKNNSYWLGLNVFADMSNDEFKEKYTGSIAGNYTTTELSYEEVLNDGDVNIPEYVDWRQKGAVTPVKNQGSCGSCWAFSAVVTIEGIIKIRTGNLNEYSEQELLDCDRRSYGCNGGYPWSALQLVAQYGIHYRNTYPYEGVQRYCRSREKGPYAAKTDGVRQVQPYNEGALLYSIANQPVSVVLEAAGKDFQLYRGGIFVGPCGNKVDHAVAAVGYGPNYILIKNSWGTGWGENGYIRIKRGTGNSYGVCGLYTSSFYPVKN

Cc1nnc(C(C)C)n1C1CC2CCC(C1)N2CC[C@H](NC(=O)C1CCC(F)(F)CC1)c1ccccc1 (some centres not stated)
Potency [1]: inactive | activity change, negative = inhibition [2, 7]: 2.02% and -27.6%

CCOc1cc(NC(C)=O)ccc1C(=O)OC
Potency [1]: inactive | Potency [2, 7]: inactive

N#Cc1ccc(NC(=O)Nc2ccccc2Br)c2n[nH]nc12
Potency [1]: inactive | Potency [2, 7]: inactive

CNCc1ccc(-c2[nH]c3cc(F)cc4c3c2CCNC4=O)cc1
Potency [1]: inactive | activity change, negative = inhibition [2, 7]: -28.3%

Cc1ccc(C(=O)Nc2cccc(C(F)(F)F)c2)cc1-c1ccc2nc(NCCN3CCOCC3)ncc2c1
Potency [1]: inactive | Potency [2, 7]: 31.6 µM (active)

Cc1cccc(-c2nn(C(=S)Nc3ccccc3)cc2-c2ccnc3ccccc23)n1
Potency [1]: inactive | Potency [2, 7]: inactive

Cc1cnc(Nc2ccc(OCCN3CCCC3)cc2)nc1Nc1cccc(S(=O)(=O)NC(C)(C)C)c1
Potency [1]: 25.1 µM (active) | Potency [2, 7]: 22.4 µM (active)

CN(C(=O)C(Cl)Cl)c1ccc(OC(=O)c2ccco2)cc1
Potency [1]: inactive | Potency [2, 7]: inactive

CC(C)c1onc(-c2c(Cl)cccc2Cl)c1COc1ccc(/C=C/c2cccc(C(=O)O)c2)c(Cl)c1
Potency [1]: inactive | Potency [2, 7]: inactive

COc1c(N2CCNC(C)C2)c(F)cc2c(=O)c(C(=O)O)cn(C3CC3)c12 (configuration not stated)
Potency [1]: inactive | activity change, negative = inhibition [2, 7]: -3.63% and -6.19%

NC(=O)c1ccc(I)c([N+](=O)[O-])c1
Potency [1]: inactive | activity change, negative = inhibition [2, 7]: -6.13%

COc1cc2c(cc1OC)CN(CCc1ccc(NC(=O)c3cccc4c(=O)c5cccc(OC)c5[nH]c34)cc1)CC2
Potency [1]: inactive | activity change, negative = inhibition [2, 7]: -26.4%

CC(C)(C(=O)NCC(F)(F)C(F)(F)F)C(=O)N[C@@H]1C(=O)Nc2ccccc2-c2ccccc21
Potency [1]: inactive | activity change, negative = inhibition [2, 7]: -16.5%

Clc1ccccc1CN1CCc2sccc2C1
Potency [1]: inactive | Potency [2, 7]: inactive

CC(=O)Nc1ccc(O)cc1
Potency [1]: inactive | activity change, negative = inhibition [2, 7]: -27.9%

Cn1c(Nc2ccc(C(F)(F)F)cc2)nc2cc(Oc3ccnc(-c4ncc(C(F)(F)F)[nH]4)c3)ccc21
Potency [1]: inactive | activity change, negative = inhibition [2, 7]: -24.1%

C[C@@H](Oc1cc(-c2cnn(C3CCNCC3)c2)cnc1N)c1c(Cl)ccc(F)c1Cl
Potency [1]: 25.1 µM (active) | Potency [2, 7]: 11.2 µM (active)

CCCOC(=O)c1ccc(O)cc1
Potency [1]: inactive | Potency [2, 7]: inactive

CCC(C)(Oc1ccc(C2(c3ccc(OC(C)(CC)C(=O)O)cc3)CCCCC2)cc1)C(=O)O (configuration not stated)
Potency [1]: inactive | Potency [2, 7]: inactive

CCCn1c(=O)c2[nH]c(C34CC5CC3C[C@@H](C5)C4)nc2n(CCC)c1=O
Potency [1]: inactive | activity change, negative = inhibition [2, 7]: -12.4%

Cn1c2cc(S(C)=O)sc2c2cnn(Cc3cccc(N)c3)c(=O)c21 (configuration not stated)
Potency [1]: inactive | activity change, negative = inhibition [2, 7]: -23.3%

CCCCCCCCCCCCCC(=O)N[C@H](CO)[C@H](O)c1ccc([N+](=O)[O-])cc1
Potency [1]: inactive | Potency [2, 7]: inactive

O=C(NCCCNc1nc(Nc2cccc(NC(=O)N3CCCC3)c2)ncc1I)c1cccs1
Potency [1]: inactive | Potency [2, 7]: inactive

Cn1cc(-c2ccc3nnc(C(F)(F)c4ccc5ncccc5c4)n3n2)cn1
Potency [1]: inactive | Potency [2, 7]: inactive

COc1cccc(OC)c1-c1cc(C(=O)NC2(C(=O)O)C3CC4CC(C3)CC2C4)nn1-c1ccnc2cc(Cl)ccc12 (configuration not stated)
Potency [1]: inactive | Potency [2, 7]: inactive

CCCCCCCCCCCCCC(=O)OC(C)C
Potency [1]: inactive | Potency [2, 7]: inactive

Cc1cc2c(cc1C1(c3ccc(C(=O)O)cn3)CC1)C(C)(C)CCC2(C)C
Potency [1]: inactive | Potency [2, 7]: inactive

CCOC(=O)c1c(C)n(C)c2ccc(O)cc12
Potency [1]: inactive | activity change, negative = inhibition [2, 7]: -9.91%

CN(C)c1ccc(C2Nc3ccc4ccccc4c3C3=C2C(=O)CC(C)(C)C3)cc1Br (configuration not stated)
Potency [1]: inactive | activity change, negative = inhibition [2, 7]: -8.04%

Cc1ccc(C(=O)Nc2ccc(CN3CCN(C)CC3)c(C(F)(F)F)c2)cc1C#Cc1cnc2cccnn12
Potency [1]: 31.6 µM (active) | Potency [2, 7]: 8.91 µM (active)

CC(C[N+](C)(C)C)OC(N)=O (configuration not stated)
Potency [1]: inactive | Potency [2, 7]: inactive | activity change, negative = inhibition [2, 7]: -6.96%

COC1=C[C@@H]2[C@@H]3Cc4ccc(OC)c(O)c4[C@]2(CCN3C)CC1=O
Potency [1]: inactive | activity change, negative = inhibition [2, 7]: -15.7% | Potency [3]: inactive | Potency [4]: inactive

NC1=NC(=O)N2CC12 (configuration not stated)
Potency [1]: inactive | activity change, negative = inhibition [2, 8]: -95.3% | activity change, negative = inhibition ([2]; SARS-CoV-2 pseudovirus cell entry assay, luminescence, at 114 µM (top of the series)): -13.1% | Potency [3]: inactive | Potency [4]: inactive

CC1=C[C@@H]2[C@@H]([C@@H](O)C[C@@]3(C)[C@H]2C[C@@H](C)[C@]3(O)C(=O)CO)[C@@]2(C)Cc3cnn(-c4ccccc4)c3C=C12
Potency [2, 7]: inactive

Fc1ccc(Cl)cc1-c1nc(Nc2ccncc2)c2nccnc2n1
Potency [1]: inactive | activity change, negative = inhibition [2, 7]: -13.6%

CC(C)(C)c1cnc(CSc2cnc(NC(=O)C3CCNCC3)s2)o1
Potency [1]: inactive | Potency [5]: 1.92 µM (active)

O=C(c1cc(Cc2n[nH]c(=O)c3ccccc23)ccc1F)N1CCN(C(=O)C2CC2)CC1
Potency [1]: inactive | Potency [5]: 21.5 µM (active)

C[N+](C)(C)CC(=O)O
Potency [1]: inactive | activity change, negative = inhibition [2, 7]: -0.459% and -19.8% | Potency [6]: inactive

C[C@@H]1CN(c2c(F)c(N)c3c(=O)c(C(=O)O)cn(C4CC4)c3c2F)C[C@H](C)N1
Potency [1]: inactive | activity change, negative = inhibition ([2]; SARS-CoV-2 pseudovirus cell entry assay, luminescence, at 27.1 µM (top of the series)): -12.9% | activity change, negative = inhibition [2, 8]: -5.48%

COc1ccc2c(c1)CC[C@@H](CN(C)CC(=O)O)[C@H]2c1ccccc1
Potency [2, 7]: inactive

Cc1nn(Cc2ccccc2Cl)c(C)c1CN(C)CC(O)COc1ccc(Cl)cc1 (configuration not stated)
Potency [2, 7]: 31.6 µM (active)

Source: PubChem BioAssay (NCATS)
